Screens from PubChem BioAssay.
Many of the other results were omitted from the sample, so hits are more common in it than they were.
Dicer inh – human Dicer pre-microRNA cleavage inhibition. cat-ELCCA pre-miR-21 Dicer processing, chemiluminescence; active compounds read high. Q9UPY3. z-score at 25 µM. AID 1347074. 6% of 47,000 active; in the data active = z-score above about 3, passing the limit was not always enough;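 also: higher signal means more uncleaved substrate so more Dicer inhibition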
Hits are given with their value; . = inactive.

SMILES	Dicer inh
Cc1ccc(N2C(=O)c3oc4ccccc4c(=O)c3C2c2cccc(O)c2)nc1 (stereo not drawn)	.
COc1ccc(N2C(=O)C3ON(c4ccccc4)C(c4ccco4)C3C2=O)cc1 (stereo not drawn)	.
CSCCC1Oc2ccc(Br)cc2C2CC(c3ccccc3O)=NN12 (stereo not drawn)	11
Cc1cccc(Cn2nc(C(C)(C)C)cc2-c2n[nH]c(=S)o2)c1	.
CC(C)CNC(=O)Cn1cnc2c1c(=O)n(C)c(=O)n2C	.
CSC(=N\N=C(/C)c1cc2ccccc2o1)/N=C/N(C)C	.
Cc1ccc(SCc2cc(=O)[nH]c(Nc3nc(C)c4cccc(C)c4n3)n2)cc1	.
Cc1ccc(OCC(O)CN2CCC(C)CC2)c(C)c1 (stereo not drawn)	.
O=c1cc(-c2ccccc2)nc2nc(C(F)(F)F)[nH]n12	.
CCN(CC)CC(=O)Nc1cc(C)nn1-c1ccccc1	.
CC(C)CC1CC(C)(c2csc(Nc3ccccc3)n2)OC1=O (stereo not drawn)	.
N#Cc1c(OCC(F)(F)F)ccc(C(N)=O)c1OCC(F)(F)F	.
NNC(=O)CNC(=O)c1c(F)cccc1F	.
Cc1cc(=O)n2c(n1)NC(=NCc1ccccc1)NC2c1cccnc1 (stereo not drawn)	.
Cc1ccc(-c2cc(O)cc3sc(=O)oc23)cc1C	6.6
O=C(O)[C@@H]1CSC([C@H](O)[C@H](O)[C@@H](O)[C@@H](O)CO)N1 (stereo partly drawn)	.
O=C(CSc1nc(-c2ccccc2)cn1-c1ccccc1)NC(=O)Nc1ccccc1	3.4
N#Cc1ccccc1NC(=O)C1CCCCC1	.
Cc1ccc2cc3c(nc2c1)N(c1ccccc1)CC3	.
O=C(Cn1cnc([N+](=O)[O-])n1)Nc1ccc(Cl)cc1	4.35
COC(=O)c1sc(Br)c(Br)c1O	.
COc1c(Cl)cc(Cl)cc1-c1cn2ccccc2n1	.
CC(C)c1ccc(CNc2nc3ccccc3n2C)cc1	.
COC(=O)C(C(C(=O)OC)N1CCOCC1)N1CCOCC1 (stereo not drawn)	.
COC(=O)Cn1nnc2sc3c(c2c1=O)CCCC3	.
SMILES	Dicer inh
COc1ccc(/C(O)=C2\C(=O)C(=O)N(CCCn3ccnc3)C2c2ccc(N(C)C)cc2)cc1 (stereo not drawn)	.
Cn1c(/C=C/c2ccc3c(c2)OCO3)nc2ccccc2c1=O	6.2
Cc1c(Cc2ccccc2Cl)c(NCCCn2ccnc2)n2c(nc3ccccc32)c1C#N	.
CS(=O)c1sc(C#N)c2c1C(=O)CCC2 (stereo not drawn)	.
Cc1cccc(NC(=O)Nc2ccc(Cc3ccc(NC(=O)Nc4cccc(C)c4)cc3)cc2)c1	.
COCCCNC(=O)Cn1cnc2c1c(=O)n(C)c(=O)n2C	.
Clc1ccc(-c2cn3c4ccccc4nc3n2CCCN2CCCC2)cc1	.
CCC(C)OC(=O)COc1ccc2c(=O)c(Oc3cc(C)ccc3C)coc2c1 (stereo not drawn)	.
O=S(=O)(CCSc1ncccn1)c1ccc(F)cc1	3
CN1C(=O)COc2ccc(-c3ccnc4cc(-c5ccc(Cl)cc5)nn34)cc21	.
CCS(=O)(=O)c1c(S(=O)(=O)CC)c2cc(C(C)(C)C)ccn2c1C(=O)c1ccc(OC)cc1	5
O=C(CSc1nccc(-c2cccs2)n1)c1cc(-c2ccc(Cl)c(Cl)c2)no1	4
CCOc1cc(C)c(Cl)cc1S(=O)(=O)n1ccnc1C	.
OCCNC(=S)NC1CCCCCC1	.
Cc1nc(S(=O)(=O)Nc2ccc(-c3cn4c(n3)SCC4)cc2)cn1C	.
CCNCC(=O)Nc1c(C)cccc1C	.
Cc1nn(-c2ccccc2)cc1/C=N/n1c(-c2cccs2)n[nH]c1=S	.
O=C1CC(c2cccs2)CC2=C1C(c1cccc(O)c1)Nc1ccccc1N2 (stereo not drawn)	3.16
Cc1ccc(CSc2n[nH]c(=O)n2C2CC3C=CC2C3)cc1 (stereo not drawn)	.
CCOc1cc(C2C(C(=O)OC)=C(C)Nc3nc4ccccc4n32)ccc1O (stereo not drawn)	.
CCCC(=O)N(c1ccc2oc(=O)sc2c1)S(=O)(=O)c1ccc(Br)cc1	.
Clc1nc(NCCN2CCOCC2)nc(N2CCC(Cc3ccccc3)CC2)n1	.
Cc1nc(C)c(-c2csc(Nc3ccccc3)n2)s1	5.1
Cc1ccc(S(=O)(=O)Oc2ccc(/C=C3\NC(=O)NC3=O)cc2)cc1	.
Cc1nc(C)c(-c2csc(Nc3ccc(N(C)C)cc3)n2)s1	4.08
SMILES	Dicer inh
Cc1cc(C(C)(C)C)ccc1NC(=O)CCC(=O)O	.
O=C(Nc1ccc2c(c1)OCCO2)Nc1nnc(C2CC2)s1	.
Cc1cc(C(=O)Nc2ccccc2)oc(=O)c1	.
CCOC(=O)C1=C(C)Nc2nnnn2C1c1ccc(OCc2ccccc2)c(OC)c1 (stereo not drawn)	.
Cc1cc(-c2cccnc2)c(C#N)c(SCC(=O)O)n1	.
O=S(=O)(c1ccc(Cl)cc1)c1nc(-c2cccs2)oc1NCc1ccccc1	.
O=C(Nc1c(-c2ccccc2)nc2ccccn12)c1ccco1	4.9
C(=N\Nc1c2c(nc3ncnn13)CCC2)/c1cccs1	.
O=C(Nc1ccc(Cl)cc1)Nc1ccc(Br)c2cccnc12	.
CC(=O)Nc1nc(C)c(-c2csc(Nc3ccccn3)n2)s1	.
Cc1cc(C=C2C(=O)NC(=S)NC2=O)cc(C)c1O	.
Cc1ccc(N2C(=O)C3CN=NC3(C)C2=O)cc1 (stereo not drawn)	.
O=C(NC1=NCCN1)c1c(Cl)cccc1Cl	.
CCc1ccc(S(=O)(=O)Nc2cccc(S(N)(=O)=O)c2)cc1	.
CCc1nnc(NC(=S)NC(=O)c2ccccc2)s1	.
CS(=O)(=O)c1ccc2nc(NC(=O)c3cc4ccccc4o3)sc2c1	4.24
O=c1ccn(-c2ccc(Cl)cc2)nc1-c1ccnc(-c2ccc(Cl)cc2)n1	.
Clc1ccc(-c2nnc(-c3ccccc3)o2)cc1	.
Cc1c(C)c(C)c(S(=O)(=O)Oc2ccc(Cl)c(Cl)c2)c(C)c1C	.
CCC(C)NC(=O)CN1C(=O)NC2NC(=O)NC21 (stereo not drawn)	4.49
Cc1ccc(OCCOc2ccc(Oc3nc(N(C)C)nc(N(C)C)n3)nn2)cc1	.
COc1ccc(-c2c(C(F)(F)F)oc3cc(OC(=O)c4ccco4)ccc3c2=O)cc1OC	.
COc1ccc(/C=C/c2nc3n(n2)C=COc2ccccc2-3)cc1	.
COC(=O)CN(c1nc(C)cc(OC)n1)S(=O)(=O)c1ccccc1	.
CCOC(=O)C1C(c2ccccc2)C(C(=O)OCC)S(=O)(=O)CS1(=O)=O (stereo not drawn)	.
SMILES	Dicer inh
Cc1cc(O)c2c(c1)C(=O)c1cc(O)cc(O)c1C2=O	.
Cc1nn(-c2ccc(Cl)cc2)c2nc(-c3ccco3)cc(C(F)(F)F)c12	4.73
COc1ccc(/C=C2/NC(=S)NC2=O)c(Cl)c1OC	.
CC(C)(C)SCCN=C(Nc1ccc(Cl)cc1)c1ccccc1Cl	.
COC(=O)C1=NN(c2ccc(OC)cc2)C2C(=O)N(c3ccc(Br)cc3)C(=O)C12 (stereo not drawn)	.
Cc1ccc2nc3c(nc2c1C)C(O)=C3O	4.2
O=S(=O)(Nc1cccc(-c2cn3ccccc3n2)c1)c1ccc(F)cc1	.
COc1ccc(-c2nnc3c4ccccc4c(C)nn23)cc1S(=O)(=O)NC1CCCCC1	.
CC1=C(C(=O)OCC(C)C)C(c2ccc(N(C)C)cc2)C2=C(CC(c3ccccc3)CC2=O)N1 (stereo not drawn)	3.6
CC1CCN(C(=O)Cn2nnc3sc4c(c3c2=O)CCCC4)CC1	3.52
O=C(O)CCCNS(=O)(=O)c1ccc(Cl)cc1	.
COc1cccc(C2/C(=C(\O)c3ccc(Cl)cc3)C(=O)C(=O)N2CCCn2ccnc2)c1 (stereo not drawn)	.
Cc1ccc(C)n1-c1ccc(C(=O)NNS(=O)(=O)c2ccc(F)cc2F)cc1	.
